VHR inh abs – inhibitors of human VHR1 phosphatase (DUSP3) | AID 1654 | 290,000 tested, 0.52% active | recombinant VHR phosphatase, pNPP absorbance | P51452 | inhibition, % at 13.3 µM; in the data active = inhibition above about 50%
RecA intein inh – Mtb RecA intein splicing inhibition; cell-free RecA intein splicing, fluorescence; AID 2221; inhibition, % (test concentration not listed); 290,000 tested, 0.75% active; P9WHJ3; in the data active = inhibition above about 30%
Target sequence (P9WHJ3 whole entry, looked up): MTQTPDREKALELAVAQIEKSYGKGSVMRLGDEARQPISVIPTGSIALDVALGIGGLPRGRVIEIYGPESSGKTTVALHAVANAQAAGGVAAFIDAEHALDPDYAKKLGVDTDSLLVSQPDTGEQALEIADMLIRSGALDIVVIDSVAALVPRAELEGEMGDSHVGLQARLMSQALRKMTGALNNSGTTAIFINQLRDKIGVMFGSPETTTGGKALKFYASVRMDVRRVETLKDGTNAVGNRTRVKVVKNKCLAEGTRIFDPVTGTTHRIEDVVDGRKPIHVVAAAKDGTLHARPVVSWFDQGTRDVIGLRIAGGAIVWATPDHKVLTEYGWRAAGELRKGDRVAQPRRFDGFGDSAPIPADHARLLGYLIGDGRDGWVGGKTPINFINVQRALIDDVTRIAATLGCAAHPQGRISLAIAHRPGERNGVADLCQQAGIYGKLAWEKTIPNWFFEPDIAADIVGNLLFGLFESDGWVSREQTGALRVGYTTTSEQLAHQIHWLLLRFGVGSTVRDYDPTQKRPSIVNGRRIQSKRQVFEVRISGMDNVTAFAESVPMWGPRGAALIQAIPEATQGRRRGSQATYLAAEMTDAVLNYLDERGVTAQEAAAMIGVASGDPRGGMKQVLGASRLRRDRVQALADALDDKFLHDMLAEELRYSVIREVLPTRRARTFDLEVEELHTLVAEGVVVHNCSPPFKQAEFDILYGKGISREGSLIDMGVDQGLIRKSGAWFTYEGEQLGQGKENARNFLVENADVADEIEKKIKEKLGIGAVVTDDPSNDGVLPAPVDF
CCHF vOTU inh – blocks the CCHF virus ovarian tumor domain protease; CCHFV vOTU protease, Pep-AMC fluorescence; inhibition, % at 11.5 µM; 370,000 tested, 0.55% active; in the data active = inhibition above about 30%
3CLpro inhibitor – SARS-CoV 3CLpro protease inhibition | 290,000 tested, 0.14% active | P0C6X7 | recombinant SARS-CoV 3CLpro, quenched FRET peptide cleavage | AID 1706 | inhibition, % at 6 µM; in the data active = inhibition above about 12%
A number is an active result; 0 = inactive; - = no result shown. Shown are actives, neighbours in structure and some others; about 1.5% of the full set was active somewhere.

SMILES	VHR inh abs	RecA intein inh	CCHF vOTU inh	3CLpro inhibitor
CCc1nc2ccc(C(=O)NCCOc3ccc(OC)cc3)cn2c1N(C)C(=O)Cc1ccccc1	-	-	0	-
COc1ccc(C2CC(c3cccs3)=NN2C(=O)CSC2=NCCS2)cc1 (stereo not given)	0	40.9	0	0
CN1C=C/C(=C\c2cc[n+](C)c3ccccc23)c2ccccc21	0	70.6	0	0
COc1ccccc1-n1cc(C(=O)NCC(=O)N2CCN(c3ccccc3)CC2)c2ccccc2c1=O	51	0	0	0
CCC(=O)Oc1ccc(C2NC(=O)c3ccccc3O2)cc1OC (stereo not given)	59.7	0	0	0
CCCCOC(=O)c1ccc(OC(=O)c2cccnc2)cc1	0	0	0	0
O=C(Nc1sc2c(c1C(=O)O)CCC2)c1ccccc1	52.3	0	0	0
FC(F)(F)c1cccc(NC(=S)Nc2ccc(Cl)c(Cl)c2)c1	0	0	0	0
COc1cccc2c1C(=O)C=C(C)C2=O	0	0	0	0
CC1CC(C)(C)N2C(=O)C(=C(C#N)C#N)c3cccc1c32 (stereo not given)	0	0	0	0
CCn1c(=N)c(S(=O)(=O)c2ccc(C)cc2)cc2c(=O)n3ccccc3nc21	52.5	0	0	0
O=C(N(c1ccccc1)c1ccccc1)N(c1ccccc1)c1ccccc1	0	0	0	0
OCC[C@@H]1C[C@H](O)[C@@H](O)[C@]2(OCc3ccc4ccccc4c32)O1	-	-	0	-
Cc1c(C(=O)N/N=C/c2cccnc2)sc(N)c1C#N	0	0	0	0
OC(c1ccc(-c2ccccc2)cc1)c1ncc(-c2ccc(F)cc2)[nH]1 (stereo not given)	-	-	0	-
CC1(C)CC2(C)OC(=N)C1(C#N)C2(C#N)C#N (stereo not given)	0	45	0	0
Cc1ccc(/C=C2\S/C(=N/S(=O)(=O)c3cccs3)NC2=O)cc1	0	0	0	0
O=C(CN(Cc1ccccc1)S(=O)(=O)c1ccc(F)cc1)NCc1ccccn1	0	0	0	0
CC(=O)Nc1ccc(S(=O)(=O)NNc2ccc([N+](=O)[O-])cc2)cc1	0	0	0	0
COCc1ccc(-c2c(-c3ccccc3OC)sc3cc4c(cc23)OCO4)cc1	-	-	0	-
CN1Cc2cc(C(=O)c3cc(Cl)cc(CSc4ncccn4)c3O)cnc2NC1=O	56	0	-	0
COC(=O)c1ccc(C(C(=O)NC2CCCCC2)N(Cc2ccc(F)cc2)C(=O)Cc2cccs2)cc1 (stereo not given)	0	0	0	0
COc1ccc(Cl)cc1NC(=O)CN(C)CC(=O)Nc1ccc(S(N)(=O)=O)cc1	53	-	0	0
O=C(NCCN1CCCCC1)Nc1cccc(F)c1	57	0	0	0
O=C(CCC1CCN(Cc2ccc(Cl)cc2)CC1)NC1CC1	0	0	0	0
SMILES	VHR inh abs	RecA intein inh	CCHF vOTU inh	3CLpro inhibitor
COc1ccccc1C(=O)Nc1ccnn1C1CCN(Cc2csc(C(C)=O)c2)CC1	0	0	0	0
O=C(NNC(=O)C1CC(=O)N(Cc2ccccc2)C1)c1ccc(Br)cc1 (stereo not given)	57	0	0	0
COc1cccc(C=NNC(=S)NC2CC3CCC2C3)c1O (stereo not given)	-	-	0	-
Cc1ccc(S(=O)(=O)/N=C2\C(=O)c3ccccc3C([O-])=C2n2cc[n+](CCC(C)C)c2)cc1	0	0	-	0
Cc1[nH]c2c(C)cccc2c1CCNC(=O)c1ccc2c(c1[N+](=O)[O-])C(=O)c1ccccc1C2=O	0	0	0	0
Cc1ccc(S(=O)(=O)Oc2ccccc2)cc1	-	-	0	-
CC1CCC2(CC1)NC(=O)N(CC(=O)c1ccc(Cl)s1)C2=O (stereo not given)	0	0	0	0
CC(=O)Nc1ccc(-c2cc(NC(C)=O)n(-c3ccccc3)n2)cc1	0	0	0	0
NCCNC(=O)c1c(NC(=O)c2ccccc2)sc2c1CCCC2	53.9	0	0	0
N#Cc1sc2nc(C3CC3)cc(-c3ccccc3)c2c1N	0	0	0	0
COC(=O)[C@@H]1[C@@H](C(=O)OC)C2(c3ccccc3-c3ccccc32)N(c2ccc(Cl)cc2)N1C#N	0	51	0	0
Cc1cc(C)cc(Cn2ncc(Cl)c(Cl)c2=O)c1	0	56	0	0
CS/C(=C\[N+](=O)[O-])Nc1ccc(OC(F)(F)F)cc1	0	57	0	0
Cc1ccc(C(C[N+](=O)[O-])c2c(-c3ccccc3O)[nH][nH]c2=O)cc1 (stereo not given)	0	53	0	0
CC(C)Oc1ccc(CCC(=O)N/N=C/c2ccc3c(c2)OCO3)cc1	50.7	0	0	0
CC(C)CCSc1cc(NCCO)c([N+](=O)[O-])c2nonc12	0	0	0	0
CCC(C)[C@H](NC(=O)N1CCn2c1nc1ccccc12)C(=O)NCc1ccccc1 (stereo not given in full)	50	0	0	0
COc1ccc(Nc2cc(C)nc(N3CCN(C(=O)c4ccc5c(c4)OCO5)CC3)n2)cc1	-	0	0	-
CCCc1ccc(Oc2c(-c3ccc(O)c(C)c3O)n[nH]c2C)cc1	0	0	0	0
O=C(COC(=O)C1CCCC1)Nc1ncc(Cl)cc1Cl	-	0	0	-
CN(CCC#N)C(=O)CSc1nnc(-c2ccco2)n1N	51	0	0	0
Cc1nc2ccccc2c2c1C(=O)N(c1ccc(C(=O)O)cc1)C2=O	0	-	0	0
Cc1ccccc1CN1CCC(n2nccc2NC(=O)c2ccc3c(c2)OCO3)CC1	0	0	0	0
CCCOc1nc(SCCC)nc2c1cnn2-c1ccccc1	53	0	0	0
COC(=O)[C@@H]1C[C@@]2(c3ccccc3)c3ccccc3N(S(=O)(=O)c3ccccc3)[C@H]2N1C(=O)CNC/C=C(\C)CCC=C(C)C	-	-	0	-
SMILES	VHR inh abs	RecA intein inh	CCHF vOTU inh	3CLpro inhibitor
CCCCCCOC(=O)c1ccc(OC(=O)c2cccnc2)cc1	0	61	-	0
COC(=O)[C@]12C[C@H](CC(=O)NCCCN3CCCC3=O)C(=O)N(Cc3cccc4ccccc34)C1=C[C@H](C(C)C)O[C@@H]2C1CC1	-	-	0	-
CNC(=O)/C(C#N)=C/c1c(N(Cc2ccccc2)Cc2ccccc2)nc2c(C)cccn2c1=O	0	31.0	0	0
CCOC(=O)[C@]12CCCC3=C1N(CCC3)C(=O)[C@@H](CC(=O)N1CCC(c3ccccc3)CC1)C2	-	-	0	-
C=CSc1sc(Cl)c(N2CCOCC2)c1[N+](=O)[O-]	0	30	0	0
COc1cccc(C(=O)NNC(=O)Cc2ccc(Cl)cc2)c1	0	0	0	0
CCc1ccc(C(=O)NNC(=S)Nc2ccc(S(N)(=O)=O)cc2)s1	0	63	0	0
N#CCCN(C(=O)COC(=O)COc1ccccc1Cc1ccccc1)c1ccccc1	-	-	0	-
Cn1c(=O)c2c(O)cc(=O)n(-c3ccccc3)c2n(C)c1=O	51	-	0	0
O=[N+]([O-])c1cccc(N/N=C/c2cccc3ccccc23)c1	0	0	0	0
CCCC(CCC)c1nnc(NC(=O)c2ccco2)s1	60	0	0	0
COC(=O)c1sccc1NC(=O)Nc1cccc(C)c1	50	0	0	0

Bioassay records as filed in PubChem.
